Test results from PubChem BioAssay AID588819 (The Scripps Research Institute Molecular Screening Center, 2011).
Hit rate of the full screen: of about 360,000 compounds, about 320 (0.089%) were called active. No stated cut-off is given here; in the data, active means activation above about 19% (passing the limit was not always enough); inactive means the rest. Shown is part of a subset that was picked to be rich in actives.

These compounds were tested against Muscarinic acetylcholine receptor M1 (Homo sapiens) (UniProt P11229) (assay: CHRM1 PAMs potentiating acetylcholine calcium signal – CHO-K1 cells, Fluo-8 calcium fluorescence, 1536-well, primary screen (AID 588819)). Conditions: CHO-K1 hM1, Fluo-8 calcium fluorescence, ACh EC20; at 3 µM; hits give high values; 0% = ACh EC20, 100% = maximal ACh.
Chain of Muscarinic acetylcholine receptor M1 (Homo sapiens) (P11229 whole entry, looked up): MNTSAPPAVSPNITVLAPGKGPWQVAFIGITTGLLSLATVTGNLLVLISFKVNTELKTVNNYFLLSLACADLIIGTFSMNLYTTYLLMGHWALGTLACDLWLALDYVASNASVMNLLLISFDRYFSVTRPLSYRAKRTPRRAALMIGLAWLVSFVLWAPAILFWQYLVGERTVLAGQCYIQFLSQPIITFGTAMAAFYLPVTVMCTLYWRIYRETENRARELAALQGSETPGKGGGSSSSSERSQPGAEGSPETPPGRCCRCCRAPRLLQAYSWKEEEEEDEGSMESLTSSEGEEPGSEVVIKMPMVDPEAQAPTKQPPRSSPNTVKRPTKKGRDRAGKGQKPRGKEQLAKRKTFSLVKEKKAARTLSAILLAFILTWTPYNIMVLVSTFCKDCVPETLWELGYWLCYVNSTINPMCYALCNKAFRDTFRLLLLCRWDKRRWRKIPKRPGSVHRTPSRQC

activation, active:
CCOc1ccc(S(=O)(=O)N2CCN(C(=O)c3oc4ccccc4c3C)CC2)cc1 24.4%, CCCCNCc1ccc(SC)cc1 25.2%, Cc1ccc(-c2cc(C(=O)N/N=C/C=C/c3ccco3)c3ccccc3n2)cc1C 21.5%, O=C(O)C1CCN(S(=O)(=O)N2CCOCC2)CC1 29.8%, CC(Sc1ncnc2c1cnn2-c1ccccc1)C(=O)Nc1ccc(N2CCOCC2)cc1 (stereo not drawn) 25.3%, O=C1Nc2ccc(Br)cc2/C1=N/N=C/C1=C(N2CCOCC2)C(=C\c2ccccc2)/CC1 19.2%, COCCNC(=O)C1CCN(C(=O)C2CC(=O)N(c3ccc(C)cc3)C2)CC1 (stereo not drawn) 29.5%, COc1ccc(NC(=O)c2cnc(NS(=O)(=O)c3ccccc3)nc2)cc1 29.7%

activation, inactive:
O=C(Nc1ccc(S(=O)(=O)Nc2ncccn2)cc1)c1cncc(Br)c1 0.19%, CC(C)(C)NC(=O)Cn1c(SCC(=O)Nc2nccs2)nc2ccccc21 2.24%, CCc1c(C)nc2ncnn2c1N1CCC(C(=O)NCc2ccc3c(c2)OCO3)CC1 5.91%, COCCCNC(=O)C1CC(=O)N(c2ccc(C)cc2)C1 (stereo not drawn) 1.45%, COc1ccc(N2CCC(CNC(=S)Nc3c(C)cccc3C)C2)cc1 (stereo not drawn) -4.84%, CN(C)CCN(Cc1ccccc1)S(=O)(=O)c1csc(C(N)=O)c1 10.5%, Cc1ccc(CN2CCN(c3ccccc3Cl)CC2)o1 5.74%, CC1CCN(c2ccc([N+](=O)[O-])c(SCCO)c2)CC1 2.03%, O=C(C1CCN(C2CCN(Cc3ccc4cc(F)ccc4n3)CC2)CC1)N1CCCC1 8.71%, CCN(CC(=O)Nc1ccc(OC)cc1)C(=O)c1ccc(Cl)c(S(=O)(=O)N2CCCC2)c1 9.99%, ONC(=Nc1ccccc1)c1ccccc1Cl 2.82%, Cc1ccc2nc(SCC(=O)N3CCN(c4ccccc4)CC3)nc(=O)n2c1 3.95%, O=C(C(NS(=O)(=O)c1cccc2nsnc12)c1ccccc1)N1CCN(c2ccccn2)CC1 (stereo not drawn) -10.2%, COC(=O)c1ccc(C(=O)Nc2cc(Cl)ccc2Cl)cc1NC(=O)c1ccccc1C 7.99%, CCCCNC(=O)OC(C)CNC(=O)OC (stereo not drawn) 4.6%, Nc1nnnn1/N=C/c1cccc(Br)c1 11.8%, COc1ccc(CCNC(=O)CN(C)S(=O)(=O)c2ccc3nc(C)sc3c2)cc1OC 8.1%, O=C(N/C(=C\c1ccc(O)cc1)C(=O)N1CCCCC1)c1ccccc1 -7.21%, CC(=O)NC(Cc1ccc(F)c(F)c1)C(=O)NC1CCN(c2nnnn2-c2ccccc2)CC1 (stereo not drawn) 1.64%, Cc1cccc2c1N(CCOc1ccccc1)C(=O)C2=O 8.27%, O=C(NCc1ccc(Cl)cc1)c1cc(=O)nc2sc(-c3ccccc3)nn12 -4.02%, CC(C)Cn1cnc2c1c(=O)n(CC(=O)NN)c(=O)n2Cc1ccccc1 4.53%, CC(OC(=O)c1ccccc1OCc1ccc(Cl)cc1)C(N)=O (stereo not drawn) -0.86%, Cc1ccc(-c2csc(N3CCN(c4cc5c(cc4Cl)nc(-c4ccncc4)n5CCOCCO)CC3)n2)cc1 21.4%, CN(C(=O)c1cccc(NC(=O)Cc2ccc(NC(=O)C3CCN(C(=O)C4CCCCC4)CC3)cc2)c1)C1CCC1 0.54%, O=C(NCc1ccccc1)C1=C[C@@H](c2ccccc2)C[C@@H](OCCCCO)O1 19.5%, COc1ccc([N+](=O)[O-])cc1N(CC(O)Cn1nnc2ccccc21)S(=O)(=O)c1ccc(C)cc1 (stereo not drawn) 21.8%, CC(C)(C)NC(=O)COC(=O)c1cc(Cl)ccc1[N+](=O)[O-] 4.45%, O=C(c1cncc(Br)c1)N1CCN(c2ccc([N+](=O)[O-])cc2)CC1 -20%, CC(C)c1nnc(NC(=O)C2CCCN2S(=O)(=O)c2ccc(Cl)cc2)s1 (stereo not drawn) 10.2%, COc1ccc(CNC(=O)C2CCN(S(=O)(=O)N3CCOCC3)CC2)cc1 5.85%, COCCNC(=S)N(CCc1c(C)[nH]c2ccc(C)cc12)Cc1cccnc1 9.1%, CC(=O)N/C(=C/c1ccc(OC(F)F)cc1)C(=O)O 6.97%, CCCC(=O)N1CCN(c2nnc(-c3ccc(C)cc3)c3ccccc23)CC1 -14.5%, CCC1(CC)C(=O)C2=C3C1[C@H](C(=O)OC)C=C(C(=O)OC)C[C@H]3[C@H]1C(=O)N(Cc3ccccc3)C(=O)[C@H]1[C@H]2C (stereo partly drawn) -6.86%, COCCn1cnc2c1c(=O)n(CC(=O)NN)c(=O)n2Cc1ccccc1 13.3%, COc1cc(C(=O)N(C)Cc2cccc(OC)c2OC)ccc1OCC(=O)Nc1cccc(C(F)(F)F)c1 -5.88%, CCn1c(O)c(N=NC2=NC(=O)CS2)c2cc(C)ccc21 -1.89%, C/C(=N/NC(=O)c1ccncc1)c1ccc2c(c1)OCO2 6.79%, Cc1ccc2oc(=O)c3cnn(CC(=O)N4CCN(c5ccccn5)CC4)c3c2c1 -8.22%, COCCNC(=O)NC(=O)COC(=O)C1(c2ccc(Cl)cc2)CC1 -0.78%, CCOC(=O)C(=O)C1C(=O)Nc2ccccc21 (stereo not drawn) 1.1%, CSc1ccccc1C(=O)Nc1cccc(C(C)=O)c1 -2.71%, Cc1ccc(S(=O)(=O)N2CCOCC2)cc1NC(=O)CSc1nnc(N)s1 3.59%, CN(c1ccccc1)S(=O)(=O)c1cccc(C(=O)NNC(=O)c2ccncc2)c1 1.76%, COc1cccc(-c2noc(C3CCCN(C(=O)c4ccc(F)cc4)C3)n2)c1 (stereo not drawn) 22.6%, Cc1ccnc2nc(C(=O)Nc3nnc(-c4ccccc4)o3)nn12 3.22%, CC1CN/C(=C\C(=O)c2ccc(Br)cc2)C(=O)N1 (stereo not drawn) 5.69%, O=C(NCC(O)c1nc2ccccc2[nH]1)c1ccc(Br)cc1 (stereo not drawn) -1%, CC(Oc1ccc(F)cc1)C(=O)N1CCN(c2ncccn2)CC1 (stereo not drawn) 0.98%
